PLK1 PBD inh: qHTS for Inhibitors of PLK1-PDB (polo-like kinase 1 - polo-box domain): Primary Screen | Serine/threonine-protein kinase PLK1 (Homo sapiens), P53350 | Plk1 PBD binding of FITC phosphopeptide, fluorescence polarization | Potency, µM, without a hit: max response, negative = inhibition, most hits filed as inhibitors | actives 2.8% (n = 360,000) | AID 720504, 2013; further: series mostly up to about 57 µM; on the % scale 0 is the no-effect control and ±100 the full control effect; nearly all actives have a fitted effect of over 65% in size
JMJD2A Tudor inh: qHTS Assay for Inhibitors of JMJD2A-Tudor Domain; Lysine-specific demethylase 4A (Homo sapiens), O75164; AlphaScreen JMJD2A-Tudor / H3K4me3 peptide binding; Potency, µM (titrated, usually from 114 µM), inactives show at the highest dose activity change, negative = inhibition, hits mostly inhibitors; actives 4.4% (n = 390,000); AID 504339, 2011; further: on the % scale 0 is the no-effect control and ±100 the full control effect; nearly all actives have a fitted effect of over 50% in size
G9a inh: qHTS Assay for Inhibitors of Histone Lysine Methyltransferase G9a. Potency, µM (top dose mostly 102 µM), without a hit: top-dose activity, negative = inhibition, actives largely listed as inhibitors. actives 8.8% (n = 350,000). AID 504332, 2011. G9a H3K9 monomethylation, AlphaScreen, 2 h; further: on the % scale 0 is the no-effect control and ±100 the full control effect; nearly all actives have a fitted effect of over 75% in size
Target sequence (Q96KQ7 913-1193 limits assumed): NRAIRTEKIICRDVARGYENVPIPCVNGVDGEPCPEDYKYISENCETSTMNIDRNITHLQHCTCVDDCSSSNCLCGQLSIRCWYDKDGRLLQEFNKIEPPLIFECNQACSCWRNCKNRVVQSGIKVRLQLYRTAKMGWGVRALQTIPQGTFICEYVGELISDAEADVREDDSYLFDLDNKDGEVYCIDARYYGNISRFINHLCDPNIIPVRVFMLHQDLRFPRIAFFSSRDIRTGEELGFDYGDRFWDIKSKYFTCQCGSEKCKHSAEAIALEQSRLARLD
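Methyltransferase reactions run at room temperature for 2 h (20 nM enzyme, 500 nM biotin-H3K9 peptide, 20 uM SAM) after a 15 min compound preincubation; product detected by AlphaScreen beads and anti-H3K9me1 antibody.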
BAZ2B block: qHTS Assay for Inhibitors of BAZ2B | actives 4.4% (n = 360,000) | AlphaScreen BAZ2B-H3K14Ac peptide displacement | Bromodomain adjacent to zinc finger domain protein 2B (Homo sapiens), Q9UIF8 | AID 504333, 2011 | Potency, µM (titrated, usually from 114 µM), inactives show top-dose activity change, negative = inhibition, most hits filed as inhibitors; further: on the % scale 0 is the no-effect control and ±100 the full control effect; nearly all actives have a fitted effect of over 60% in size
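Inhibition is scored as reduced AlphaScreen emission. The BAZ2B/b-H3(5-23)K14Ac complex (50 nM each) in PBS pH 7.4, 0.01% Tween-20 meets compound (up to 110 uM) for 30 min at RT before bead addition.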
HP1b binding inh: HTS for Inhibitors of HP1-beta Chromodomain Interactions with Methylated Histone Tails | Chromobox protein homolog 1 (Homo sapiens), P83916 | AlphaScreen HP1-beta / biotin-H3K9me3 peptide binding | actives 0.56% (n = 390,000) | AID 540317, 2011 | Potency, µM (titrated, usually from 114 µM), without a hit: top-dose activity change, negative = inhibition, hits mostly inhibitors; further: nearly all actives have a fitted effect of over 70% in size
Target sequence (P83916 whole entry, looked up): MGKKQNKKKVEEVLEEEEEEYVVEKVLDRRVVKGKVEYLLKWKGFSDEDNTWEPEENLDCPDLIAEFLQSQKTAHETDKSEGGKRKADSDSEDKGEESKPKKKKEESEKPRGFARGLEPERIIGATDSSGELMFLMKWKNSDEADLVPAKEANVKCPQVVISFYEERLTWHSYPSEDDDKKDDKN
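HP1-beta protein (50 nM final) preincubated 30 min at room temperature with biotinylated H3(1-18)K9me3 peptide (50 nM) in PBS pH 7.4, 0.01% Tween-20, then compound added for 30 min. AlphaScreen streptavidin donor/nickel chelate acceptor beads (10 ug/mL final), 30 min dark, luminescence read.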
Sfp inh: qHTS Assay for Inhibitors of Bacillus subtilis Sfp phosphopantetheinyl transferase (PPTase) | 4'-phosphopantetheinyl transferase ffp (Bacillus subtilis), Q9F4F7 | Biochemical Sfp PPTase activity, qHTS | Potency, µM, for inactives: largest response in the series, negative = inhibition, hits mostly inhibitors | actives 3.5% (n = 310,000) | AID 1490, 2009;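 further: the enzyme is Sfp with the accession as filed and its product quenches rhodamine fluorescence; 0% = enzyme reaction without inhibitor and -100% = no enzyme wells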
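Compounds were incubated with enzyme (final 15 nM) for 15 min at room temperature before substrate addition started the reaction. Fluorescence at 525 nm excitation, 598 nm emission was recorded immediately and after 30 minutes.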
* hit, by the source's call; ? = inconclusive; . = no result given; ! = repeats disagree; [ ] = another dose, or the depositor's remark. In the library only some 12% were active in any assay of this set; here they are far more common. The call rests on the fitted dose curve; in most records, active means well fitted curve in the direction sought with a large enough effect; inconclusive means small, poorly fitted or top-dose-only effect, or another doubt; inactive means no such curve, though single readings can be large; an effect the other way counts as inactive or inconclusive. Potency means the concentration at half of the fitted maximal effect.

SMILES	PLK1 PBD inh	JMJD2A Tudor inh	G9a inh	BAZ2B block	HP1b binding inh	Sfp inh
CN(C)c1c(-c2ccccc2)cc(-c2ccccc2)[nH]c1=O	.	.	35µM*	-8%	.	-19%
CC1CCCCC1NCC(=O)NCc1ccc(F)cc1 (stereo not given)	-2%	1.3µM*	10µM*	50µM*	?	-15%
C[C@@H]1NC(=O)[C@@H](C)COC(=O)[C@H](C)NC(=O)[C@@H](C)COC1=O	.	.	.	.	.	6%
C/C=C/C=C\C(=O)Nc1cccc(C2=NOC3(C2)C[C@H](C(N)=O)N(C(=O)CC#N)C3)c1 (stereo not given in full)	?	?	-24%[12.7 µM]	-21%	-12%	13µM*
O=C(CN1CCN(c2ccc(Cl)cc2)CC1)NCc1ccccc1	-7%	-22%	3%	-8%	28%	-3%
CCN(CC)c1ccc(NC(=O)CN2CCN(c3ccccc3F)CC2)cc1	5%	56µM*	8.9µM*	40µM*	50µM*	-3%
O=c1[nH]sc2ccccc12	5.3µM*	32µM*	1.8µM*	50µM*	-15%	5µM*
Cc1c(NS(=O)(=O)c2cccc(C(=O)NCc3ccc(Cl)cc3)c2)c(=O)n(-c2ccccc2)n1C	?	-12%[57.1 µM]	-10%[59 µM]	1%	-11%	19%
O=[N+]([O-])c1ccc(N/N=C/c2cccnc2)cc1	-8%	-9%	0%[59 µM]	6%[0.457 µM]	21%	2%
CSc1ncc(CN2CCCC(C(=O)Nc3ccc(-c4ccco4)cc3)C2)cn1 (stereo not given)	-13%	?	10µM*	?	-20%[57 µM]	14µM*
Cc1cc(=O)oc2cc(OCC(=O)N3CCOCC3)ccc12	27µM*	79µM*	7.1µM*	-5%	-42%	32µM*
O=C(Cc1ccc(F)cc1)NCCc1csc(-c2ccc(C(F)(F)F)cc2)n1	.	-8%	-1%[59 µM]	-5%	14%[57 µM]	.
O=C(COc1ccc(Cl)cc1Cl)Nc1ccc(C(=O)Nc2ccccc2C(=O)O)cc1	?	50µM*	.	50µM*	?	2%
O=C(O)CCCNc1cc(N2CCN(C3CCCCC3)CC2)c2noc3c2c1C(=O)c1ccccc1-3	.	35µM*	16µM*	32µM*	22µM*	.
Cn1c(SCc2ccc(C(F)(F)F)cc2)nc2c([nH]c3ccccc32)c1=O	.	?	9%[59 µM]	-1%	22%[57 µM]	.
CC1CCN(CCOc2ccc(Cl)c(Cl)c2)CC1	-9%	10µM*	?	-29%	?	8%
CCSc1nc2c(c(=O)[nH]c(=O)n2C)n1C/C=C(/C)Cl	-9%	-2%	?	-5%	15%	-18%
CC(C)NS(=O)(=O)c1ccc(OCC(=O)N2CCN(c3ccccc3F)CC2)cc1	.	-2%	1%[59 µM]	4%	42%	.
Cc1ccc(-n2c(=O)c3c4c(sc3n3c(=S)[nH]nc23)CCC4)cc1	-9%	25µM*	2.8µM*	-18%	36%	-2%
CNCc1ccc(OCc2ccccc2)c(OC)c1	-11%	0%[57.1 µM]	?	8%	62%	5%
Cc1c(C(=O)N2CCCCCC2)c(S(=O)(=O)NCc2ccc(Br)cc2)c(C)n1C	.	-34%	-31%[59 µM]	?	-7%	.
Cc1nn(CCC#N)c2nc(-c3ccccc3)cc(C(F)(F)F)c12	-2%	3%	6%	12%	37%	-12%
c1ccc(CNc2nc(NCc3ccco3)nc(N3CCOCC3)n2)cc1	30µM*	?	.	?	-5%	1%
COc1cc(OC)c(NC(=O)C2CCCN(c3ncnc4c3nc3n4CCCCC3)C2)cc1Cl (stereo not given)	.	-8%	-46%[59 µM]	2%	6%	.
CC(=O)Nc1ccc(NC(=O)CS(=O)(=O)c2cn(CC(=O)N3CCCC3)c3ccccc23)cc1	-3%	-10%	40µM*	-30%	30%	-8%
SMILES	PLK1 PBD inh	JMJD2A Tudor inh	G9a inh	BAZ2B block	HP1b binding inh	Sfp inh
N#C/C(=C\c1cccc([N+](=O)[O-])c1)C(=O)NCc1ccc(Cl)cc1	?	?	50µM*	?	1%	?
CCN(CC)C(=O)N1CCN(C)CC1	-6%	56µM*	14µM*!	?	-19%	-9%
Cc1ccc(CNC(=O)c2ccc(-n3c(C)cc4c3CCCC4)cc2)cc1	.	-27%	-25%[59 µM]	-12%	10%	.
CCOC(=O)C1=C([Si](C)(C)C)c2ccccc2N(S(=O)(=O)C(F)(F)F)C1C(=O)OCC (stereo not given)	.	.	-4%[59 µM]	.	.	-10%
Cc1c(C(=O)N(CC(C)C)c2c(N)n(Cc3ccccc3)c(=O)[nH]c2=O)sc2nc3n(c(=O)c12)CCC3	-2%	-14%	17%[2.33 µM]	3%	7%	.
O=C(O)C(c1ccccc1)N1C(=O)/C(=C\c2ccc(-c3ccccc3Cl)o2)SC1=S (stereo not given)	?	20µM*	40µM*	18µM*	?	50µM*
COc1cc(/C=C2\S/C(=N/S(=O)(=O)c3ccc(C)cc3)NC2=O)c([N+](=O)[O-])cc1OC	-5%	6%	?	-37%	21%	6%
CCN(CC)S(=O)(=O)c1ccc(O)c(NC(=O)CN2CCc3ccccc3C2)c1	-1%	9%	15%	-3%	34%	33%
CCN[C@@H]1CN(CCCOC)S(=O)(=O)c2sc(S(N)(=O)=O)cc21	.	.	31%[21.5 µM]	.	.	14%
COc1ccc2[nH]c(=O)c(CN(C(C)=O)C3CCCCC3)cc2c1	-8%	-19%	9%	-1%	15%	11%
CCn1c(CCn2c3ccccc3c3ccccc32)n[nH]c1=S	-4%	-21%	22µM*	?	47%	?
CCc1nnc(NS(=O)(=O)c2ccc(N/C=C\C(=O)c3cccc4ccccc34)cc2)s1	?	?	?	?	?	-6%
C=CCNC(=O)/C(=C\c1ccco1)NC(=O)c1ccco1	-4%	-3%	15%[59 µM]	-1%	33%	12%
CCN1CCN(c2cc(C)c3cc(NC(=S)N4CC(C)CC(C)C4)ccc3n2)CC1 (stereo not given)	-6%	-35%	35µM*	?	1%	0%
Cc1ccc(NC(=O)C2COc3ccccc3O2)cc1S(=O)(=O)N1CCOCC1 (stereo not given)	-4%	-15%	?	2%	35%	.
CCOC(=O)c1ccccc1NC1CC(=O)N(c2ccccc2C)C1=O (stereo not given)	-18%	-20%	?	1%	7%	79µM*
COc1ccc(S(=O)(=O)N2CCNCC2)cc1	4%	-3%	.	14%	35%	5%
COc1ccccc1N1CCN(C(=O)c2ccc3nc(-c4ccco4)c(-c4ccco4)nc3c2)CC1	-3%	?	10µM*	?	-29%	-7%
COc1ccccc1NC(=S)N(CCc1c(C)[nH]c2ccccc12)Cc1cccs1	-4%	?	?	-37%	1%	17%

Compound activity as filed in PubChem.
